Inconclusive results are not listed. Unmarked numbers belong to inactive results. Activity calls are given as the source filed them. Unless noted, the call rests on the fitted dose curve; in most records, active means well fitted curve in the direction sought with a large enough effect in the repeat runs; inconclusive means weak or mixed curves; inactive means no such curve, though single readings can be large; an effect the other way counts as inactive or inconclusive.

System in one assay: not listed separately
Put plainly: qHTS assay to identify small molecule antagonists of the retinoid-related orphan receptor gamma (ROR-gamma) signaling pathway - cell viability counter screen (AID 1159520). Further: on the % scale 0 is the no-effect control and ±100 the full control effect; nearly all actives have a fitted effect of over 50% in size. Conditions: Tet-on RORgamma CHO cells viability, ATP luminescence, 16 h; series mostly up to 92.4 µM. In a few lines: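 Tet-on ROR gamma CHO cells were given compounds for 2 hr, then doxycycline hyclate at 1 uM final, and incubated 16 hr at 37 C. Viability was measured as ATP content by CellTiter-Glo luminescence.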
In general terms: qHTS replaces the single test concentration by a dilution series.
Take `COc1ccccc1N1CCN(CC(O)COc2cc(OC)c(OC)c(OC)c2)CC1` (stereo not drawn): the call was inactive.
Still for that read-out and setting: as for `CC(=O)O[C@@H]1CC2C3CCc4cc(OC(=O)c5ccccc5)ccc4C3CCC2(C)[C@H]1OC(C)=O` (stereo partly drawn), the entry is “inactive”.
On the same count and under the same terms, next, `C/C=C(\C)C=O`: “inactive”; `CCCCCCCCCCCCCCBr`: “inactive”.
Still for that read-out and setting: next, `NNC(=O)CCCCC(=O)NN`: “inactive”; `Nc1nc(Cl)cc(Cl)n1`: “inactive”.
Consider `C=CCON/C(CCC)=C1\C(=O)CC(C)(C)C(C(=O)OC)=C1O`, for which the compound was called inactive.
Same read-out and setting: as for `CCCCOCCCC`, the entry is “inactive”.
The same measure, in the same setting: as for `CCCC(C)C(O)CC` (stereo not drawn), the entry is “inactive”; as for `Cc1cc(C)c(N)c(Cl)c1`, “inactive”; as for `CC(C)(C)OC(=O)c1ccccc1C(=O)O`, “inactive”.
Still for that read-out and setting: as for `C=CC(=O)OCC[N+](C)(C)C`, the entry is “inactive”; as for `CC/C=C\CCOC(=O)c1ccccc1`, “inactive”.
For `O=P(O)(O)C(O)(Cc1cccnc1)P(=O)(O)O`, the compound was classed as inactive.
For the compound `CCN1CCN(C(=O)N[C@@H](C(=O)N[C@@H]2C(=O)N3[C@@H]2SC(C)(C)[C@H]3C(=O)O)c2ccccc2)C(=O)C1=O`, the compound was classed as inactive.
Turning to `COC(=O)N/N=C/c1c[n+]([O-])c2ccccc2[n+]1[O-]`, the compound was classed as inactive.
Turning to `CCCCCCCCCCCCCCCC(=O)OC`, the activity, negative = cytotoxicity is 1.29% [at 19 µM].
As for `Cc1ccccc1C#N`, the compound was classed as inactive.
Still for that read-out and setting: as for `C[C@H]1COc2c(C3(N)CC3)c(F)cc3c(=O)c(C(=O)O)cn1c23`, the entry is “inactive”.
Regarding `CC(C)=CCC/C(C)=C\C#N`, the compound was classed as inactive.
Same read-out and setting: as for `N#CC1(N)CCCCC1`, the entry is “inactive”.
The same measure, in the same setting: next, `NCC1CCC(C(=O)Oc2ccc(CCC(=O)O)cc2)CC1` (stereo not drawn): “inactive”.
Same read-out and setting: next, `O=S(=O)(O)CC(O)CCl` (stereo not drawn): “inactive”; `CCCCCCCCCCCCCCCC/C=C/C1CC(=O)OC1=O` (stereo not drawn): “inactive”.
For `Cc1ccc(Br)cc1`, the outcome was inactive.
Still for that read-out and setting: next, `CCCCCCCCOCCC#N`: “inactive”; `CCCOc1ccc(C(=O)OCCN(CC)CC)cc1N`: “inactive”; `NC(=O)CC[C@@H](N)C(=O)O`: “inactive”.
On the same count and under the same terms, as for `CO/N=C(\C(=O)O)c1csc(NC(=O)CCl)n1`, the entry is “inactive”; as for `C=CCOC(=O)CCCCCCCC`, “inactive”; as for `O=C1CC2(CCCC2)CC(=O)N1CCNCC1COc2ccccc2O1` (stereo not drawn), “inactive”.
With `O=S(=O)(O)c1cc(I)c(O)c2ncccc12`, the call was inactive.
On the same count and under the same terms, as for `CCCCN1C(=O)c2ccccc2C1=O`, the entry is “inactive”.
For `CC(C)OC(=O)C(C(=O)OC(C)C)=C1SC=CS1`, the outcome was inactive.
`COC(=O)c1ccc(C(=O)O)cc1`: the compound was called inactive.
In the case of `C=CCN(CC=C)CC=C`, the compound was classed as inactive.
The same measure, in the same setting: next, `BrCCOc1ccccc1`: “inactive”; `CC(=O)c1ccc(O)c(C(N)=O)c1`: “inactive”.

A further assay has as its target Nuclear receptor ROR-gamma (Homo sapiens) (UniProt P51449). The experiment in a line: qHTS assay to identify small molecule antagonists of the retinoid-related orphan receptor gamma (ROR-gamma) signaling pathway (AID 1159521;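 further: CHO cells with doxycycline inducible ROR-gamma driving an RORE luciferase reporter; top concentration of the series differs between compounds; on the % scale 0 is the no-effect control and ±100 the full control effect; nearly all actives have a fitted effect of over 50% in size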). Conditions: Tet-on RORgamma CHO cells, RORE-luciferase, 16 h; series mostly up to 92.4 µM. The procedure, abridged:
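Decreased RORE-driven luciferase luminescence indicates antagonism. Tet-on RORγ CHO cells received compound, then 1 uM final doxycycline 2 h later; signal read after 16 h incubation.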
Take `COc1ccccc1N1CCN(CC(O)COc2cc(OC)c(OC)c(OC)c2)CC1` (stereo not drawn): the outcome was inactive.
Still for that read-out and setting: next, `CC(=O)O[C@@H]1CC2C3CCc4cc(OC(=O)c5ccccc5)ccc4C3CCC2(C)[C@H]1OC(C)=O` (stereo partly drawn): “inactive”; `C/C=C(\C)C=O`: “inactive”; `CCCCCCCCCCCCCCBr`: “inactive”.
In the case of `NNC(=O)CCCCC(=O)NN`, the result was inactive.
As for `Nc1nc(Cl)cc(Cl)n1`, the result was inactive.
Same read-out and setting: as for `C=CCON/C(CCC)=C1\C(=O)CC(C)(C)C(C(=O)OC)=C1O`, the entry is “inactive”; as for `CCCCOCCCC`, “inactive”.
Regarding `CCCC(C)C(O)CC` (stereo not drawn), the compound was called inactive.
Still for that read-out and setting: next, `Cc1cc(C)c(N)c(Cl)c1`: “inactive”; `CC(C)(C)OC(=O)c1ccccc1C(=O)O`: “inactive”; `C=CC(=O)OCC[N+](C)(C)C`: “inactive”.
The same measure, in the same setting: next, `CC/C=C\CCOC(=O)c1ccccc1`: “inactive”; `O=P(O)(O)C(O)(Cc1cccnc1)P(=O)(O)O`: “inactive”.
Still for that read-out and setting: as for `CCN1CCN(C(=O)N[C@@H](C(=O)N[C@@H]2C(=O)N3[C@@H]2SC(C)(C)[C@H]3C(=O)O)c2ccccc2)C(=O)C1=O`, the entry is “inactive”; as for `COC(=O)N/N=C/c1c[n+]([O-])c2ccccc2[n+]1[O-]`, “inactive”.
For the compound `CCCCCCCCCCCCCCCC(=O)OC`, the activity change, negative = inhibition was 7.03% [at 19 µM].
For `Cc1ccccc1C#N`, the outcome was inactive.
Still for that read-out and setting: as for `C[C@H]1COc2c(C3(N)CC3)c(F)cc3c(=O)c(C(=O)O)cn1c23`, the entry is “inactive”.
With `CC(C)=CCC/C(C)=C\C#N`, the result was inactive.
As for `N#CC1(N)CCCCC1`, the compound was classed as inactive.
Same read-out and setting: next, `NCC1CCC(C(=O)Oc2ccc(CCC(=O)O)cc2)CC1` (stereo not drawn): “inactive”.
Same read-out and setting: next, `O=S(=O)(O)CC(O)CCl` (stereo not drawn): “inactive”.
On to `CCCCCCCCCCCCCCCC/C=C/C1CC(=O)OC1=O` (stereo not drawn), for which the call was inactive.
Still for that read-out and setting: as for `Cc1ccc(Br)cc1`, the entry is “inactive”.
For `CCCCCCCCOCCC#N`, the compound was classed as inactive.
Take `CCCOc1ccc(C(=O)OCCN(CC)CC)cc1N`: the compound was classed as inactive.
`NC(=O)CC[C@@H](N)C(=O)O`: the outcome was inactive.
Still for that read-out and setting: next, `CO/N=C(\C(=O)O)c1csc(NC(=O)CCl)n1`: “inactive”; `C=CCOC(=O)CCCCCCCC`: “inactive”.
As to `O=C1CC2(CCCC2)CC(=O)N1CCNCC1COc2ccccc2O1` (stereo not drawn), the compound was called inactive.
With `O=S(=O)(O)c1cc(I)c(O)c2ncccc12`, the result was inactive.
Still for that read-out and setting: next, `CCCCN1C(=O)c2ccccc2C1=O`: “inactive”.
Same read-out and setting: next, `CC(C)OC(=O)C(C(=O)OC(C)C)=C1SC=CS1`: “inactive”; `COC(=O)c1ccc(C(=O)O)cc1`: “inactive”.
In the case of `C=CCN(CC=C)CC=C`, the compound was called inactive.
On the same count and under the same terms, next, `BrCCOc1ccccc1`: “inactive”.
Take `CC(=O)c1ccc(O)c(C(N)=O)c1`: the outcome was inactive.

System in a further assay: not listed separately
The experiment in a line: qHTS assay to identify small molecule agonists of the AP-1 signaling pathway - cell viability counter screen (AID 1159525; calls by dose curve; further: nearly all actives have a fitted effect of over 55% in size). The following applies: ME-180 (cervical carcinoma) AP-1-bla cells viability, ATP luminescence, 5 h; series mostly up to 76.8 µM. The procedure, abridged:
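Same-well cytotoxicity counter screen of the Tox21 10K library in ME-180 cells. The readout is ATP-dependent luminescence after 5 h compound treatment. Data are normalised to DMSO and tetra n-octyl ammonium bromide controls.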
In the case of `COc1ccccc1N1CCN(CC(O)COc2cc(OC)c(OC)c(OC)c2)CC1` (stereo not drawn), the compound was called inactive.
On the same count and under the same terms, as for `CC(=O)O[C@@H]1CC2C3CCc4cc(OC(=O)c5ccccc5)ccc4C3CCC2(C)[C@H]1OC(C)=O` (stereo partly drawn), the entry is “inactive”; as for `C/C=C(\C)C=O`, “inactive”; as for `CCCCCCCCCCCCCCBr`, “inactive”.
For `NNC(=O)CCCCC(=O)NN`, the compound was classed as inactive.
Same read-out and setting: next, `Nc1nc(Cl)cc(Cl)n1`: “inactive”; `CCCC(C)C(O)CC` (stereo not drawn): “inactive”.
Turning to `Cc1cc(C)c(N)c(Cl)c1`, the compound was called inactive.
For `CC(C)(C)OC(=O)c1ccccc1C(=O)O`, the outcome was inactive.
Take `C=CC(=O)OCC[N+](C)(C)C`: the result was inactive.
`CC/C=C\CCOC(=O)c1ccccc1`: the call was inactive.
Take `O=P(O)(O)C(O)(Cc1cccnc1)P(=O)(O)O`: the call was inactive.
For `CCN1CCN(C(=O)N[C@@H](C(=O)N[C@@H]2C(=O)N3[C@@H]2SC(C)(C)[C@H]3C(=O)O)c2ccccc2)C(=O)C1=O`, the compound was classed as inactive.
With `COC(=O)N/N=C/c1c[n+]([O-])c2ccccc2[n+]1[O-]`, the compound was called inactive.
As to `CCCCCCCCCCCCCCCC(=O)OC`, the viability change, negative = cytotoxic is -12.9% [at 15.8 µM].
For `Cc1ccccc1C#N`, the compound was classed as inactive.
The same measure, in the same setting: next, `C[C@H]1COc2c(C3(N)CC3)c(F)cc3c(=O)c(C(=O)O)cn1c23`: “inactive”; `N#CC1(N)CCCCC1`: “inactive”.
On the same count and under the same terms, as for `NCC1CCC(C(=O)Oc2ccc(CCC(=O)O)cc2)CC1` (stereo not drawn), the entry is “inactive”.
Same read-out and setting: next, `CCCCCCCCCCCCCCCC/C=C/C1CC(=O)OC1=O` (stereo not drawn): “inactive”; `Cc1ccc(Br)cc1`: “inactive”.
In the case of `CCCCCCCCOCCC#N`, the call was inactive.
As to `CCCOc1ccc(C(=O)OCCN(CC)CC)cc1N`, the compound was classed as inactive.
On the same count and under the same terms, as for `CO/N=C(\C(=O)O)c1csc(NC(=O)CCl)n1`, the entry is “inactive”; as for `C=CCOC(=O)CCCCCCCC`, “inactive”; as for `O=C1CC2(CCCC2)CC(=O)N1CCNCC1COc2ccccc2O1` (stereo not drawn), “inactive”.
In the case of `O=S(=O)(O)c1cc(I)c(O)c2ncccc12`, the compound was called inactive.
As for `CCCCN1C(=O)c2ccccc2C1=O`, the call was inactive.
Take `COC(=O)c1ccc(C(=O)O)cc1`: the compound was called inactive.
Consider `C=CCN(CC=C)CC=C`, for which the call was inactive.
As for `BrCCOc1ccccc1`, the outcome was inactive.
With `CC(=O)c1ccc(O)c(C(N)=O)c1`, the compound was called inactive.
